This is a sample that favours compounds with a hit; in the whole collection about 10% have one here.
ALOX12 inhib: 12-hLO (ALOX12) enzyme inhibition | P18054 | purified 12-hLO, xylenol orange hydroperoxide absorbance | Potency, µM (series often up to 57.1 µM), for the others: at the top dose activity change, negative = inhibition, hits mostly inhibitors | 0.12% of 150,000 active | AID 1452; active means well fitted inhibition curve with a large enough effect; inconclusive means small, poorly fitted or top-dose-only effect; further: potency means the concentration at half of the fitted maximal effect; nearly all actives have a fitted effect of over 55% in size
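Purified human 12hLO (150 nM final) was preincubated with compounds for 15 min at room temperature in 25 mM Hepes pH 7.0, 0.01% Triton X-100, then reacted with 40 uM arachidonic acid for 30 min. Hydroperoxide was detected with ferrous iron/xylenol orange.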
PNC assembly inh: perinucleolar compartment assembly inhibition; PC3M PTB-GFP, PNC prevalence imaging, 16 h; hits give low values; 3.1% of 140,000 active; activity change (PNC), negative = inhibition, % at 10 µM;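 active means readout at or below -70, meaning at least 70% loss of cells showing the perinucleolar compartment, a nuclear body marking cancer cells; inconclusive means readout between -30 and a set limit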;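 further: plate controls were DMSO wells for no effect and camptothecin positive control wells for full effect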
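Compounds are pinned in duplicate onto adhered PC3M cells stably expressing GFP-tagged PTB and incubated 16 h at 37 C. Cells are then fixed, nuclei stained with Hoechst, and PNC-positive cells counted.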
HPGD block: inhibitors of human 15-hydroxyprostaglandin dehydrogenase (HPGD); 4.3% of 150,000 active; purified HPGD, NADH fluorescence kinetic, PGE2 substrate; AID 894; Potency, µM, for inactives: top-dose activity change, negative = inhibition, hits mostly inhibitors; further: potency means the concentration at half of the fitted maximal effect
Target sequence (P15428 whole entry, looked up): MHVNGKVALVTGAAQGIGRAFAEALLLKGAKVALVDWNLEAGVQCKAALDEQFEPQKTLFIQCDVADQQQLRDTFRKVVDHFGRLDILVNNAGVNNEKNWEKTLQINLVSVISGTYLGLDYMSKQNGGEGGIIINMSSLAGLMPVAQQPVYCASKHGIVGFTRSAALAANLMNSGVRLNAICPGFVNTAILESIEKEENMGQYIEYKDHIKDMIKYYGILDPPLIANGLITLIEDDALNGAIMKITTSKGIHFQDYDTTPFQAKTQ
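20 nM HPGD preincubated 15 min at room temperature with compound in 50 mM Tris-HCl pH 8, 0.01% Tween 20. Started with 1 mM NAD+ and 30 uM prostaglandin E2; NADH fluorescence (360/450 nm) read 5 times over 30-s intervals, last minus first.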
Lamin A splicing: modulators of lamin A splicing; HeLa LMNA splicing GFP/RFP minigene ratio, 48 h; Potency, µM (highest dose often 46.1 µM), inactives show top-dose ratio change, negative = inhibition, most hits filed as inhibitors; 0.01% of 200,000 active; AID 1487; active means well fitted inhibition curve with a large enough effect in the signal ratio, with a control signal flat, not every such curve was filed as active; inconclusive means small, poorly fitted or top-dose-only effect, or effect the other way, or a change in a side signal; the % refers to the signal ratio; further: potency means the concentration at half of the fitted maximal effect
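S3 HeLa stable clones carrying a lamin A-EGFP splicing minigene plus DsRed2 were seeded at 600 cells/well in Opti-MEM with 2% FBS, pin-dosed and incubated 48 h at 37°C. Acumen cytometry (488 nm) gave the GFP/RFP total-intensity ratio.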
ALDH1A1 block: blocks purified human ALDH1A1 activity | P00352 | 7.3% of 220,000 active | Purified ALDH1A1, NADH fluorescence, propionaldehyde substrate | Potency, µM (doses to about 75.3 µM), inactives show top-dose activity, negative = inhibition, actives largely listed as inhibitors;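 further: potency means the concentration at half of the fitted maximal effect; plate controls were no enzyme wells and a reference inhibitor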
An asterisk follows results filed as active; ? = inconclusive; / = not tested or not shown; [ ] = dose if it differs, or a comment. Unless noted, the call rests on the fitted dose curve; in most records, active means well fitted inhibition curve with a large enough effect (not every such curve was filed as active); inconclusive means small, poorly fitted or top-dose-only effect, or another doubt; inactive means no such curve, though single readings can be large or run the other way. Unless noted, on the % scale 0 is the no-effect control and ±100 the full control effect.

SMILES	ALOX12 inhib	PNC assembly inh	HPGD block	Lamin A splicing	ALDH1A1 block
O=C(CSc1ncn[nH]1)NC1CC2CCC1C2 (configuration not stated)	-1%	32	16µM*	14%	?
COc1ccc(CCNC(=O)CSC2=Nc3ccccc3C3=NC(CCC(=O)NCc4ccccc4)C(=O)N23)cc1OC (configuration not stated)	/	/	/	11%[46 µM]	/
Fc1ccc(CSc2nncn2NC/C=C/c2ccccc2)cc1	-5%	-83*	0%	-12%	4%
CCc1ccc(OC(C)C(=O)N2CCC(c3nc4ccccc4s3)CC2)cc1 (configuration not stated)	/	/	/	-11%[46 µM]	/
CC(=O)OCC1=C(C(=O)O)N2C(=O)C(NC(=O)Cc3cccs3)C2SC1 (configuration not stated)	-3%	/	20µM*	/	-13%
CSc1ccc2c(c1)N(CC[C@H]1CCCCN1C)c1ccccc1S2	-2%[25.6 µM]	/	-3%	?	6%[20.9 µM]
Cc1ccccc1CNC(=O)Cc1ccc(NC(=O)N2CCCCc3ccccc32)cc1	/	/	/	-3%[46 µM]	/
Cc1ccc(-c2csc(=Nc3cccnc3)n2CCCn2ccnc2)cc1C	-1%	-10	-9%	?	?
CC(C)(C)NC(=O)Cn1cc(S(=O)(=O)Cc2ccccc2Cl)c2ccccc21	/	/	/	-7%[46 µM]	/
CC1(C)C(=O)NC2=C1C(=O)C(=O)c1ccccc12	-13%	/	-11%	/	28µM*
O=C(CSc1ccccc1C(=O)NCc1ccccc1)NC1CCCCCCC1	-3%	45	20µM*	-14%	-10%
COC(=O)c1c(NC(=O)COC(=O)Cn2cnc3ccccc32)sc(C)c1C	-5%	2	-19%	?	25µM*
CCOC(=O)c1ccc(CN(Cc2ccc(F)cc2)S(=O)(=O)c2ccc(F)c(C(=O)Nc3cc(Cl)ccc3OC)c2)cc1	/	/	/	20%[46 µM]	/
Nc1cc(C(=O)O)[nH]c(=O)n1	1%[11.4 µM]	/	-9%	/	5%[13.5 µM]
O=C1OC(Cc2ccccn2)C(O)=C1C1=NCCCN1 (configuration not stated)	-2%	-83*	-4%	-2%	-2%
O=S(=O)(c1cnc(Cl)c(Br)c1)N1CCN(c2ncccn2)CC1	/	/	/	/	0.35µM*
CCCCNC(=O)C1COc2ccccc2O1 (configuration not stated)	-3%	4	16µM*	-1%	5%
CCc1c(C)sc(NC(=O)c2cc(C(C)C)on2)c1C#N	/	/	/	16%[46 µM]	18µM*
Cc1cccc(N(C(=O)c2cnc3n(c2=O)CCS3)C2CCCCC2)c1	3%	1	-22%	-6%	-2%
COc1ccc(-c2nc(N)c3ncn([C@H]4O[C@@H](CO)[C@@H](O)[C@@H]4O)c3n2)cc1	1%[11.4 µM]	/	-4%	/	11%[13.5 µM]
O=C(NNC(=O)C1CCN(S(=O)(=O)c2ccc(Cl)cc2)CC1)c1ccc(S(=O)(=O)N2CCCCC2)cc1	-2%	-1	-8%	-8%	3%
O=C(NC(=S)NC1CCCCCCCCCCC1)c1cccnc1	7%	?	-9%	10%	?
C[C@@H](O)CCC[C@H](O)/C=C/[C@H]1[C@H](O)CC(=O)[C@@H]1C/C=C\CCCC(=O)O	0%	/	0%	/	9%
COc1cc(/C=C/C(=O)c2cccc([N+](=O)[O-])c2)cc(OC)c1OC	-2%	-27	-13%	?	25µM*
COC(=O)[C@@H]1C[C@H]1[C@@H](N)c1ccccc1	-3%	/	-4%	/	0%
SMILES	ALOX12 inhib	PNC assembly inh	HPGD block	Lamin A splicing	ALDH1A1 block
Cc1c(CN(C)C)c2c(n1Cc1ccccc1)C(=O)c1ccc(Br)cc1-2	-9%	-10	-4%	-13%	10µM*
CCCC1CCC(=NNS(=O)(=O)c2ccc(C)c([N+](=O)[O-])c2)CC1 (configuration not stated)	-4%	?	-3%	-6%	?
CCCSc1nc(N2CCOCC2)c2c(c1C#N)CCCC2	-8%	25	/	?	14µM*
Cc1c(-c2ccccc2)n(-c2ccc(Cl)cc2)c2nc3c(c(=O)n(C)c(=O)n3C)n12	/	/	/	0%[46 µM]	/
CC(C)OCCCN1CN(S(=O)(=O)c2ccc(Cl)cc2)c2nc3ccccc3nc21	-15%	3	-9%	?	28µM*
Cc1nnc(Sc2cc(NCCO)c([N+](=O)[O-])c3nonc23)s1	/	/	/	?	-6%
COc1ccc(C[C@H]2CN3C(=NC[C@H]3Cc3ccccc3)N2CCNC(=O)CCC2CCCCC2)cc1	/	/	/	/	10µM*
COc1cccc(-n2cc(C(=O)Nc3ccccc3C(N)=O)c3ccccc3c2=O)c1	/	/	/	-8%[46 µM]	/
COc1ccccc1C(=O)NCc1ccncc1	-3%	?	-4%	10%	13%
CCCC1OC2CC3C4CCC5=CC(=O)C=CC5(C)C4C(O)CC3(C)[C@]2(C(=O)CO)O1 (some centres not stated)	-5%	/	-8%	/	-3%
COc1ccc(C2NC(=S)NC(O)(C(F)(F)F)C2C(=O)c2cccs2)cc1 (configuration not stated)	0%	17	2%	?	10µM*
N#Cc1c(N)sc(=S)c2c1CCCCC2	-7%	44	16µM*	7%	?
CCC(C)(C)NC(=O)CN(C(=O)CCC(=O)Nc1cc(C)ccn1)c1ccc2c(c1)OCO2	2%	42	-7%	-1%	-5%
COc1ccc(N2C(=O)C3C4C=CC(C4)C3C2=O)c(OC)c1 (configuration not stated)	-2%	6	-4%	11%	4%
Cc1cccc(NS(=O)(=O)c2ccc(Cl)c(C(=O)O)c2)c1	-3%	/	-9%	/	14%
CC(=O)c1ccc(N2CCCC2)c(F)c1	-3%	-20	-12%	-18%	-3%
COc1ccccc1CNc1ncncc1-c1cccc(C#N)c1	2%	/	-20%	-7%	-1%
CO[C@@H]1COC(=O)[C@H](C)NC(=O)C/C=C\[C@@H](C)[C@@H](NS(=O)(=O)c2ccc(C)cc2)COC(=O)C/C=C\[C@@H]1C	/	/	/	/	-7%[13.5 µM]
O=C(NC1CCCCC1)C(c1ccco1)N(CCc1ccccc1)C(=O)C(F)(F)F (configuration not stated)	-3%	27	-2%	9%	32µM*
COc1ccc(N2C(=O)CC(N3CCN(Cc4ccc5c(c4)OCO5)CC3)C2=O)cc1 (configuration not stated)	/	/	/	17%[46 µM]	28µM*
COc1cccc(C(=O)NCC(c2ccc(N(C)C)cc2)N2CCCC2)c1OC (configuration not stated)	/	/	/	-10%[46 µM]	/
CC(=O)N1CCc2cc(C(=O)CN3CCCN(Cc4ccc(F)cc4)C3)ccc21	6%	33	-13%	4%	?
